Records with an inconclusive call do not appear. The source made the active and inactive calls. Rule for the calls: active = hit-call score of the fitted dose curve at least 0.9, where 1 is the maximum; inconclusive = response in the unintended direction; inactive = score below 0.9.
assay: Tanguay_ZF_120hpf_MORT_legacy: (Legacy) Oregon State University Tanguay Lab 120 Hour Post-fertilization zebrafish Assay for Mortality (AID 2283633)
Procedure, shortened: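 Dechorionated Tropical 5D wild-type zebrafish embryos, one per well from 6 hpf, static exposure in 0.64% DMSO at 28C until 120 hpf. Mortality scored as binary by brightfield microscopy at 24 and 120 hpf.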

Structure (SMILES) | outcome
O=P1(N(CCCl)CCCl)NCCCO1 (stereo not given) | inactive
CC(Cc1ccc(OCC(=O)O)cc1)NCC(O)c1csc(C(F)(F)F)n1 (stereo not given) | inactive
Cc1ccc(O)cc1C | inactive
Cc1ccc([N+](=O)[O-])cc1C | inactive
CCOP(=S)(OCC)SCSCC | inactive
CCNc1nc(Cl)nc(NC(C)(C)C)n1 | inactive
CN(C)C(=O)Cl | inactive
Nc1ccc2ccccc2c1 | inactive
CCCCc1ccccc1 | inactive
Nc1cc2c3c(c1)C(c1ccccc1)=N[C@@H](NC(=O)c1cccnc1)C(=O)N3CC2 | inactive
CCN(CC)c1ccccc1 | inactive
CCCCN(CCCC)SN(C)C(=O)Oc1cccc2c1OC(C)(C)C2 | inactive
CCOP(=S)(Oc1ccc([N+](=O)[O-])cc1)c1ccccc1 (stereo not given) | inactive
c1cc2c3c(cccc3c1)CC2 | inactive
CCOc1ccc(C(C)(C)COCc2cccc(Oc3ccccc3)c2)cc1 | inactive
CCC1(c2ccccc2)C(=O)N=C(O)NC1=O (stereo not given) | inactive
O=C(O)C1C(C(=O)O)C2(Cl)C(Cl)=C(Cl)C1(Cl)C2(Cl)Cl (stereo not given) | inactive
CSC(C)(C)C=NO | inactive
CC(C)(C)c1ccc(O)cc1 | inactive
O=C(O)C(Cl)Cl | inactive
CC(Cl)(Cl)C(=O)O | inactive
O=[N+]([O-])c1ccc(Cl)c(Cl)c1 | inactive
CCCCCCCc1ccc(O)cc1 | inactive
c1ccc(OP(Oc2ccccc2)Oc2ccccc2)cc1 | inactive
COCCOCCO | inactive
ClC(Cl)(Cl)c1ccccc1 | inactive
ClC(Cl)c1ccccc1 | inactive

assay: Tanguay_ZF_120hpf_YSE_legacy: (Legacy) Oregon State University Tanguay Lab 120 Hour Post-fertilization zebrafish Assay for Yolk Sac Edema (AID 2283634);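 for AC50: actives raise the incidence of yolk sac edema above the DMSO baseline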
Procedure, shortened: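 Dechorionated Tropical 5D wild-type zebrafish embryos were exposed statically, one per well, from 6 to 120 hpf at 28C in 0.64% DMSO. Yolk sac edema was scored present/absent by brightfield at 120 hpf, and dead embryos were excluded.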

Structure (SMILES) | outcome | AC50
O=P1(N(CCCl)CCCl)NCCCO1 (stereo not given) | inactive | –
CC(Cc1ccc(OCC(=O)O)cc1)NCC(O)c1csc(C(F)(F)F)n1 (stereo not given) | inactive | –
Cc1ccc(O)cc1C | inactive | –
Cc1ccc([N+](=O)[O-])cc1C | inactive | –
CCOP(=S)(OCC)SCSCC | inactive | –
CCNc1nc(Cl)nc(NC(C)(C)C)n1 | inactive | –
CN(C)C(=O)Cl | inactive | –
Nc1ccc2ccccc2c1 | – | 34.8 µM (active)
CCCCc1ccccc1 | inactive | –
Nc1cc2c3c(c1)C(c1ccccc1)=N[C@@H](NC(=O)c1cccnc1)C(=O)N3CC2 | inactive | –
CCN(CC)c1ccccc1 | inactive | –
CCCCN(CCCC)SN(C)C(=O)Oc1cccc2c1OC(C)(C)C2 | inactive | –
c1cc2c3c(cccc3c1)CC2 | inactive | –
CCOc1ccc(C(C)(C)COCc2cccc(Oc3ccccc3)c2)cc1 | inactive | –
CCC1(c2ccccc2)C(=O)N=C(O)NC1=O (stereo not given) | inactive | –
O=C(O)C1C(C(=O)O)C2(Cl)C(Cl)=C(Cl)C1(Cl)C2(Cl)Cl (stereo not given) | inactive | –
CSC(C)(C)C=NO | inactive | –
CC(C)(C)c1ccc(O)cc1 | inactive | –
O=C(O)C(Cl)Cl | inactive | –
CC(Cl)(Cl)C(=O)O | inactive | –
O=[N+]([O-])c1ccc(Cl)c(Cl)c1 | inactive | –
CCCCCCCc1ccc(O)cc1 | inactive | –
c1ccc(OP(Oc2ccccc2)Oc2ccccc2)cc1 | inactive | –
COCCOCCO | inactive | –
ClC(Cl)(Cl)c1ccccc1 | inactive | –
ClC(Cl)c1ccccc1 | inactive | –

assay: Tanguay_ZF_120hpf_AXIS_legacy: (Legacy) Oregon State University Tanguay Lab 120 Hour Post-fertilization zebrafish Assay for Body Axis Malformation (AID 2283635);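 for AC50: potency for an increased fraction of larvae scored with body axis malformation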
Procedure, shortened: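 Dechorionated wild-type Tropical 5D zebrafish embryos, one per well, statically exposed from 6 hpf to 120 hpf at 28C in 0.64% DMSO final. Body axis malformation scored present/absent by brightfield microscopy at 120 hpf; dead embryos excluded.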

Structure (SMILES) | outcome | AC50
O=P1(N(CCCl)CCCl)NCCCO1 (stereo not given) | inactive | –
CC(Cc1ccc(OCC(=O)O)cc1)NCC(O)c1csc(C(F)(F)F)n1 (stereo not given) | inactive | –
Cc1ccc(O)cc1C | inactive | –
Cc1ccc([N+](=O)[O-])cc1C | inactive | –
CCOP(=S)(OCC)SCSCC | inactive | –
Nc1ccc2ccccc2c1 | – | 33.4 µM (active)
CCCCc1ccccc1 | inactive | –
CCCCN(CCCC)SN(C)C(=O)Oc1cccc2c1OC(C)(C)C2 | inactive | –
CCOP(=S)(Oc1ccc([N+](=O)[O-])cc1)c1ccccc1 (stereo not given) | inactive | –
c1cc2c3c(cccc3c1)CC2 | inactive | –
CCC1(c2ccccc2)C(=O)N=C(O)NC1=O (stereo not given) | inactive | –
O=C(O)C1C(C(=O)O)C2(Cl)C(Cl)=C(Cl)C1(Cl)C2(Cl)Cl (stereo not given) | inactive | –
CSC(C)(C)C=NO | inactive | –
CC(C)(C)c1ccc(O)cc1 | inactive | –
O=C(O)C(Cl)Cl | inactive | –
CC(Cl)(Cl)C(=O)O | inactive | –
O=[N+]([O-])c1ccc(Cl)c(Cl)c1 | inactive | –
CCCCCCCc1ccc(O)cc1 | inactive | –
c1ccc(OP(Oc2ccccc2)Oc2ccccc2)cc1 | inactive | –
COCCOCCO | inactive | –
ClC(Cl)(Cl)c1ccccc1 | inactive | –
ClC(Cl)c1ccccc1 | inactive | –

Source: PubChem BioAssay (EPA / NIEHS)
